Assay in all cases: NCI-60 one-dose screen, 48 h (100 = growth as untreated, 0 = no growth, -100 = all killed)
What all share (conditions): 10 µM unless noted

In assay [1] the test system is SK-MEL-2 melanoma.
The test system of assay [2] is EKVX NSCLC.
For assay [3], the system named is SN12C renal.
The subject of assay [4] is TK-10 renal.
The test system of assay [5] is ACHN renal.
The subject of assay [6] is CAKI-1 renal.
For assay [7], the system named is A498 renal.
Assay [8] relates to CCRF-CEM leukemia.
Assay [9] relates to MOLT-4 leukemia.
For assay [10], the system named is SR leukemia.
The test system of assay [11] is RPMI-8226 leukemia.
Assay [12] relates to OVCAR-8 ovarian.
Assay [13] deals with OVCAR-5 ovarian.
The test system of assay [14] is OVCAR-4 ovarian.
For assay [15], the system named is IGROV1 ovarian.
In assay [16] the test system is OVCAR-3 ovarian.
The test system of assay [17] is HS 578T breast.
The subject of assay [18] is NCI/ADR-RES ovarian.
For assay [19], the system named is SK-OV-3 ovarian.
Assay [20] concerns UO-31 renal.

Structures are written as SMILES. The panel holds about 83,000 compounds, 20% with a hit somewhere; the sample as a whole holds those more often.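 The endpoint reported here, percent growth, reads 100 for growth as untreated, 0 for no net growth and -100 for all cells dead.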 Values without a mark were called inactive. Calls of active or inactive are those of the source. The calls were made as follows: active = growth percent below 10; inactive = the rest.

On to `CC1(C)CC(=O)c2c(ccc(C(=O)C[C@H](N)CO)c2N)O1`, for which the growth in assay [1] is 36.8%; in [2], 80%; in assay [3], 32.6%; in assay [4], 79.4%; in assay [5], 46.2%; in assay [6] it was 20.3%. Besides, the growth in assay [7] was -16.8% (active); in assay [8], 17.7%; in [9] it was 38.5%; in assay [10], 16.7%; in [11], 13%; in assay [12], 32.4%. The growth in assay [13] was 64.2%; in [14], 69.8%; in assay [15], 34.7%; in assay [16], 7.02% (active); in assay [17], 82.4%; in [18], 70.5%.

`CCOC(=O)c1ccc(-c2ccc3cc(OC)ccc3c2)nc1C`: the growth is 102% in assay [1]; 99.4% in assay [2]; 101% in assay [3]; 84.3% in assay [4]; 96.8% in [5]; 99.8% in assay [7]. The growth in assay [8] is 95.3%; in assay [9], 78%; in [10], 78.3%; in assay [11] it was 105%; in assay [12] it was 107%; in assay [13], 95.4%. In addition, the growth in assay [14] is 112%; in assay [19] it was 98.6%; in assay [15] it was 102%; in assay [16] it was 106%; in assay [17], 120%; in [18], 108%.

On to `O=[N+]([O-])c1ccc(-c2cc3c(Nc4ccc(Sc5nc6ccccc6s5)c(Cl)c4)ncnc3s2)cc1`, for which the growth was 46.7% in assay [1]; 39.7% in assay [2]; 43.4% in [20]; 48.2% in assay [4]; 34.4% in assay [5]; -0.884% (active) in assay [7]. Further, the growth is 34.6% in assay [8]; 23.7% in assay [9]; 38.7% in assay [10]; 23.5% in assay [12]; 49.9% in assay [13]; 35.2% in assay [14]. Also, the growth was 37.1% in assay [19]; 43.8% in [15]; 14.7% in assay [16]; 87.8% in assay [17]; 60.3% in assay [18].

With `CCOc1cccnc1/C=N/NC(N)=S`, the growth in assay [1] was 52.2%; in [3], 53.5%; in [20] it was 9.56% (active); in [4], 66%; in [5] it was 35.7%; in [6], 29%. The growth was 3.97% (active) in [7]; 17.4% in assay [8]; 7.07% (active) in [9]; 6.35% (active) in [10]; 49.9% in assay [11]; 43.7% in assay [12]. The growth in assay [13] was 66.2%; in assay [14], 26.5%; in assay [19], 42.7%; in assay [15] it was -7.7% (active); in assay [16], 22.2%; in assay [17], 60.4%. Besides, the growth in assay [18] is 48.8%.

Take `Fc1ccc(Nc2nc(Nc3ccc(-c4nc5ccccc5[nH]4)cc3)c3cn[nH]c3n2)cc1`: the growth is 92.8% in assay [1]; 72.4% in [2]; 79.8% in assay [20]; 99.5% in [4]; 78.9% in assay [5]; 89.7% in assay [6]. For the same molecule, the growth in assay [7] is 101%; in [8] it was 31.9%; in [9], 21.6%; in [11], 1.66% (active); in assay [12], 56.8%; in assay [13], 106%. In addition, the growth in [14] is 81.8%; in assay [19], 90.3%; in assay [15], 81.6%; in assay [16], 20.3%; in assay [17], 93.5%; in [18] it was 67.5%.

`CCCCn1c(=O)[nH]c(N)c(C(c2ccc(F)cc2)c2c(N)[nH]c(=O)n(CCCC)c2=O)c1=O`: the growth in assay [1] was 58.6%; in [2] it was 69.3%; in assay [20], 103%; in assay [4] it was 68.3%; in assay [5] it was 92.7%; in assay [6] it was 100%. Also, the growth was 90.1% in assay [7]; 29.8% in assay [9]; 42% in assay [10]; 50% in [11]; 94.4% in assay [13]; 80.6% in assay [19]. The growth in assay [15] was 78.8%; in assay [16] it was 54%; in [17], 81.1%; in assay [18], 96.7%.

With `CCN(CCO)CC(=O)c1cc(Cl)cc(Cl)c1Cl`, the growth in [1] is 92.4%; in assay [2], 105%; in assay [20], 93.5%; in assay [4], 86.7%; in assay [7] it was 102%; in assay [8] it was 82.9%. In addition, the growth in assay [9] was 90.5%; in assay [10] it was 95.4%; in assay [11], 97.1%; in assay [12], 103%; in assay [13], 109%; in assay [14] it was 115%. The growth in assay [19] was 102%; in assay [15], 109%; in assay [16] it was 106%; in assay [17] it was 101%; in [18] it was 102%.

Consider `COc1ccc(NC(=O)c2cccc(-c3cc(=O)c4c(O)c(OC)c(OC)cc4o3)c2)cc1`, for which the growth in assay [1] was 83.4%; in [3] it was 84.3%; in assay [20] it was 93.4%; in assay [4], 105%; in assay [5], 83.6%; in [6], 93.6%. The growth in assay [7] was 83.8%; in assay [8] it was 84%; in [9], 103%; in assay [10], 80.8%; in assay [11], 92.5%; in assay [12] it was 80.6%. Moreover, the growth is 97.5% in assay [13]; 97.5% in assay [14]; 95.1% in assay [15]; 50.6% in assay [16]; 56.1% in assay [17]; 85.3% in [18].

As to `COc1cc2cc(Oc3ccc(NC(=O)Nc4cc(C(F)(F)F)cc(C(F)(F)F)c4)cc3)c(C)nc2cc1OCCN1CCCCC1`, the growth in assay [1] was -35.6% (active); in assay [2] it was -73.1% (active); in assay [20] it was -98.9% (active); in [4], -72.4% (active); in [5], -100% (active); in assay [6], -76.7% (active). Further, the growth is -26.7% (active) in assay [8]; -44.4% (active) in assay [9]; -29.5% (active) in assay [10]; -65.9% (active) in assay [13]; -90.6% (active) in assay [14]; -78.4% (active) in [15]. Further, the growth was -91.4% (active) in assay [16], -44.1% (active) in [17] and -66.9% (active) in [18].

Take `CNC=O`: the growth is 110% in [1]; 156% in assay [2]; 101% in assay [4]; 110% in assay [5]; 99.6% in assay [6]; 103% in [8]. The growth in [9] is 106%; in assay [10] it was 92.4%; in assay [11] it was 103%; in assay [13] it was 87.7%; in assay [14] it was 115%; in [19] it was 105%. Further, the growth in assay [15] is 95%; in assay [16], 109%; in assay [17] it was 2.14% (active); in assay [18], 59.5%.

Turning to `COc1ccc(N(C)c2nc(Cl)nc3cnn(C)c23)cc1`, the growth in assay [1] was 22.2%; in [2] it was 46.1%; in assay [20] it was 34%; in assay [4], 50.9%; in assay [5], 23.9%; in assay [6] it was 22.9%. The growth is -9.16% (active) in assay [7]; 13% in assay [8]; 14.9% in assay [9]; 28.2% in [11]; 12.6% in assay [12]; 33% in assay [13]. The growth in [14] is 48.2%; in assay [19] it was 10.6%; in assay [15], 23.7%; in assay [16], 4.74% (active); in assay [17] it was 37.8%; in assay [18], 2.72% (active).

Turning to `CCn1c(Sc2nnc(Nc3ccccc3)s2)nc2c1c(=O)n(C)c(=O)n2C`, the growth in [1] was 130%; in [2] it was 86.5%; in assay [4], 146%; in assay [5] it was 91%; in assay [6], 93.9%; in assay [8] it was 117%. In addition, the growth was 110% in assay [9]; 103% in assay [10]; 122% in assay [11]; 103% in [12]; 77.4% in assay [13]; 96.5% in [14]. Besides, the growth in assay [15] was 91.4%; in assay [16], 110%; in [17] it was 99.3%; in [18], 89.6%.

`C(=C\c1nc2ccccc2[nH]1)/c1nc2ccccc2[nH]1`: the growth was 107% in [1]; 100% in assay [3]; 81.8% in assay [20]; 143% in [4]; 93.3% in assay [5]; 96.6% in assay [6]. The growth was 83.7% in [7]; 93.5% in assay [8]; 80.4% in assay [9]; 93.3% in [10]; 89.9% in assay [11]; 97.6% in assay [12]. The growth is 111% in [13]; 97.1% in [14]; 98.4% in assay [19]; 93.1% in [15]; 109% in assay [16]; 100% in assay [17]. The growth in assay [18] is 94.3%.

On to `CCCCN1CCN(c2ccc3nc(-c4ccc5nc(-c6ccc(OCC)c(OCC)c6)[nH]c5c4)[nH]c3c2)CC1`, for which the growth in assay [1] is 13.1%; in assay [2], 24.6%; in [20], 74.4%; in assay [4] it was 57%; in assay [5], 12.7%; in [6], 27.7%. Besides, the growth in assay [8] was -0.368% (active); in [9], -0.133% (active); in [10], 14.3%; in [11], -25.4% (active); in assay [12], -11.9% (active); in [13] it was 37.7%. Also, the growth was -77.4% (active) in assay [14]; 15.1% in [15]; -87.3% (active) in [16]; 35.2% in assay [17]; 73% in assay [18].

Regarding `CCOC(=O)c1sc(-c2ccc(OS(=O)(=O)c3ccc(C(C)(C)C)cc3)c(C=O)c2)nc1C`, the growth in assay [1] is 72.7%; in [2], 40.2%; in [20] it was 29.9%; in [4], 55.8%; in assay [5], 26.6%; in assay [7], 57%. Moreover, the growth in [8] was 29.9%; in assay [9] it was 20.5%; in [10], 14.5%; in [12], 38.2%; in assay [13], 64.3%; in [14], 39.2%. In addition, the growth in [19] is 85.5%; in assay [15], 32%; in assay [16], 30%; in assay [18], 32.4%.

Regarding `N#Cc1cnn2c(-c3ccc(Cl)cc3)nc(NCCc3ccccc3)nc12`, the growth is 89.1% in [1]; 87.3% in assay [2]; 72.9% in assay [20]; 102% in [4]; 94.2% in assay [5]; 101% in assay [7]. The growth in assay [9] was 74.2%; in assay [10], 83.5%; in assay [12] it was 88.8%; in [13] it was 101%; in assay [14], 85.7%; in [19], 74.5%. Moreover, the growth in assay [15] was 83.4%; in assay [16], 99.2%; in [17], 99.6%; in assay [18], 90.1%.

The values above are taken from PubChem BioAssay (NCI).
